Measured values from PubChem BioAssay AID2125 (NMMLSC, 2009).
Unmarked numbers belong to inactive results.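 How the source made its calls: active means combined score above 50, rising as EC50 falls below 10 µM and growth at top dose drops; inactive means the rest.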 Peptide text beside a SMILES is read from it. * marks the point of attachment. Cbz = O=C(OCc1ccccc1)*

System: YE4008
Assay: yeast strain panel proliferation effects – secondary panel, OD600, 26S proteasome disassembly project, profiling panel (AID 2125)
Details: S. cerevisiae strain panel, growth OD600, 6-8 h, at 100 µM, hits give low values

Structure (SMILES)	percent response (growth) [%]
CC(=O)N1C(=O)C(=C2C=C(C)OC(C)=C2)c2ccccc21	56.6
CC(C)C[C@@H](C=O)NC(=O)[C@H](CC(C)C)NC(=O)[C@H](CC(C)C)NC(=O)OCc1ccccc1 (Cbz-Leu-Leu-Leu-aldehyde)	88.2
